# The source made the active and inactive calls. No rule for the calls is given here.
# Target: Pantothenate synthetase (Mycobacterium tuberculosis (strain ATCC 25618 / H37Rv)) (UniProt P9WIL5)
# Experiment: Coupled enzyme confirmation of inhibitors against recombinant Mtb PanC (AID 375);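 also: 0% = full reaction with vehicle and 100% = no enzyme background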
# Conditions: coupled enzyme assay; at 10 µM, active compounds read high
# Chain of Pantothenate synthetase (Mycobacterium tuberculosis (strain ATCC 25618 / H37Rv)) (P9WIL5 whole entry, looked up): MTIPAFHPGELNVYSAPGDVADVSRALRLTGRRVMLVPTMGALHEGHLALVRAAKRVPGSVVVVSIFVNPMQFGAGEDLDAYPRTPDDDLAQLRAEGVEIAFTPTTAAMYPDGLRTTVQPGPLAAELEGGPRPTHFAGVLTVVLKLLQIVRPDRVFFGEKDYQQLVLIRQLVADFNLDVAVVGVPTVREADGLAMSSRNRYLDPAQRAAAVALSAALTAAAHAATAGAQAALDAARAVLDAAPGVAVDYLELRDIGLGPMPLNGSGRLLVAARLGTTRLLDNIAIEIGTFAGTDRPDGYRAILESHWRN
row,SMILES,inhibition
1,O=C(O)COc1cccc(NC(=O)C2CCCO2)c1 (stereo not given),0% (inactive)
2,Cn1c(=O)[nH]c(=O)c2[nH]c(CN3CCN(C(=O)c4ccco4)CC3)nc21,0% (inactive)
3,Cc1ccc2c(c1)N(CC(=O)Nc1ccc3c(c1)OCCO3)C(=O)CO2,0% (inactive)
4,CC(=O)Nc1ccc(S(=O)(=O)NCc2cn3c(C)csc3n2)cc1,0% (inactive)
5,CCOC(=O)N1CCN(C(=O)CSc2nnc(COc3ccccc3)o2)CC1,2% (inactive)
6,CC(OC(=O)c1ccco1)C(=O)NCc1cccs1 (stereo not given),0% (inactive)
7,Cc1csc(NC(=O)c2cc3c(s2)-c2ccccc2OC3)n1,0% (inactive)
8,CC(=O)c1cccc(NC(=O)CCOc2ccccc2)c1,1% (inactive)
9,Cc1cc(C)nc(N2CCC(C(=O)NCc3cccc(C(F)(F)F)c3)CC2)n1,3% (inactive)
10,Cc1c(-n2c(CN3C(=O)c4ccccc4C3=O)nc3ccccc3c2=O)c(=O)n(-c2ccccc2)n1C,0% (inactive)
11,COc1ccc(N2C(=O)CC(N3CCN(S(=O)(=O)c4c(F)cccc4F)CC3)C2=O)cc1OC (stereo not given),1% (inactive)
12,CC1=C(C)CC2C(=O)N(c3cccc4ccccc34)C(=O)C2C1 (stereo not given),0% (inactive)
13,Cc1ccc(NC(=O)CC2C(=O)NC3CCCCC3N2C(=O)c2ccc(F)cc2)cc1C (stereo not given),4% (inactive)
14,Cc1sc2ncnc(OCC(=O)N3CCN(S(=O)(=O)c4ccccc4)CC3)c2c1C,0% (inactive)
15,CCCn1c(SCC(=O)NC(=O)NCc2ccco2)n[nH]c1=O,0% (inactive)
16,Cc1ccc(-c2nnc3ccc(SCC(=O)NCc4ccco4)nn23)cc1,0% (inactive)
17,CCN(c1c(C)n(C)n(-c2ccccc2)c1=O)S(C)(=O)=O,5% (inactive)
18,Cc1ccccc1C(=O)N1CCC(C(=O)Nc2ccc(S(=O)(=O)N3CCCC3)cc2)CC1,3% (inactive)
19,Cc1cc(C(=O)COC(=O)C2COc3ccccc3O2)c(C)n1CC1CCCO1 (stereo not given),0% (inactive)
20,CCOC(=O)C1=C(Cn2cnc3ccccc32)NC(=O)NC1c1cc(C)ccc1C (stereo not given),0% (inactive)

row,SMILES,inhibition
1,CC(C)CNS(=O)(=O)c1ccc(CCC(=O)NCc2ccco2)cc1,2% (inactive)
2,CCc1c(C(=O)Nc2ncn(Cc3cccc(C)c3)n2)csc1C,4% (inactive)
3,O=C(O)c1cccc(S(=O)(=O)N2CCOCC2)c1,2% (inactive)
4,Cc1ccc(NC(=O)CSc2nnc(Cc3cccn3C)n2-c2ccc(F)cc2)cc1,6% (inactive)
5,CCOC(=O)C1CCN(C(=O)C2CCN(S(=O)(=O)c3cc(Cl)ccc3Cl)CC2)CC1,12% (inactive)
6,Cc1c(NC(=O)c2coc(=O)c(Br)c2)c(=O)n(-c2ccccc2)n1C,7% (inactive)
7,CCOc1ccc(NC(=O)CN2CCN(CC(=O)Nc3ccc(F)c(F)c3)CC2)cc1,0% (inactive)
8,O=C(COC(=O)c1ccc(NS(=O)(=O)c2ccc3c(c2)OCCO3)cc1)NCC1CCCO1 (stereo not given),2% (inactive)
9,COc1ccc(CNC(=O)CCc2nc(-c3ccccc3F)no2)c(OC)c1,0% (inactive)
10,CCOC(=O)c1c(NC(=O)CSc2nc3c(c(=O)n(C)c(=O)n3C)n2C(C)C)sc(C)c1C,10% (inactive)
11,CCc1cc2c(NCCC(=O)O)nc(C)nc2s1,1% (inactive)
12,COc1ccc(OCc2nc(N)nc(Nc3cccc(C)c3C)n2)cc1,1% (inactive)
13,O=C1CC(C(=O)Nc2ccccc2)C2(CCCC2)O1 (stereo not given),2% (inactive)
14,Cn1c(SCc2nc3ccccc3c(=O)[nH]2)nnc1-c1ccco1,13% (inactive)
15,C[C@]12CC[C@@H]3c4ccc(O)cc4C(=O)C[C@H]3[C@@H]1CC[C@@H]2O,0% (inactive)
16,O=C(c1cccc(C(=O)N2CCN(c3ccc(F)cc3)CC2)c1)N1CCN(c2ccc(F)cc2)CC1,10% (inactive)
17,CCC(=O)N1Cc2ccccc2-c2ccccc2C1=O,0% (inactive)
18,CCC1C(=O)N=C(SCC(=O)Nc2cccc3ccccc23)NC1=O (stereo not given),0% (inactive)
19,COC(=O)C(C)Sc1nnc2n(-c3cccc(C)c3)c(=O)c3c4c(sc3n12)CCCC4 (stereo not given),1% (inactive)
20,CCn1c2ccccc2c2cc(Nc3cc(C)nc4ncnn34)ccc21,0% (inactive)

# Source: PubChem BioAssay
